Structures are written as SMILES.

Streptavidin (Streptomyces avidinii), sequence (P22629 whole entry, looked up): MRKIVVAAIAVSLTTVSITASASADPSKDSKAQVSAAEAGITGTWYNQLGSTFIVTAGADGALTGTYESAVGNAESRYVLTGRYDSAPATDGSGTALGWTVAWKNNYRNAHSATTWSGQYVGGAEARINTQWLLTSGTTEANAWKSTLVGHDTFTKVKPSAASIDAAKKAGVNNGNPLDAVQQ

This test concerns the target Streptavidin (Streptomyces avidinii) (UniProt P22629). The experiment in a line: compounds binding control protein streptavidin – biophysical, small-molecule microarray, 635/667 nm fluorescence, artefact control for SMM compound annotation, primary screen (AID 1147).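 Also: signal reflects streptavidin binding to arrayed compounds as a control protein.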 To be noted: higher = more signal.
In turn, `O=C1O[C@H](c2ccccc2)[C@H](c2ccccc2)N2[C@H]1[C@@H](C(=O)NC[C@H](O)c1ccccc1)[C@]1(C(=O)Nc3ccc(C#CC4(O)CCCCCC4)cc31)[C@H]2c1ccccc1OCCO` returned a composite z-score of -0.428.
The same measure for `O=C1OCCC=C[C@H]2OC34C=CCN(c5ccc6ccccc6c5)C(=O)[C@H]3N(CCCCCCO)C(=O)[C@@H]4C12` (some centres undefined): -1.1; for `COC(=O)C(CC#Cc1ccc2c(c1)[C@]1(C(=O)N2)[C@H](C(=O)N2CCCCCCC2)[C@H]2C(=O)O[C@H](c3ccccc3)[C@H](c3ccccc3)N2[C@@H]1c1ccccc1OCCO)C(=O)OC`: 4.06; for `[N-]=[N+]=Nc1ccccc1[C@@H]1OC(c2ccc(OCCCO)cc2)=N[C@]1(CCS(=O)(=O)c1ccccc1)C(=O)N1CCCCC1`: 1.45.
The same measure for `CCOC(=O)C[C@H]1[C@H](OC(=O)c2cc3ccccc3oc2=O)[C@@H](NC(=O)c2ccc3ccccc3c2)c2cc(OCCCO)ccc2N1C(=O)c1ccccc1`: 0.976.
In turn, `COCCOC(=O)N1C(=O)[C@@]2(c3cc(C#CCCO)ccc31)[C@H](c1ccc(O)cc1)N1[C@H](c3ccccc3)[C@H](c3ccccc3)OC(=O)[C@H]1[C@@H]2C(=O)N1CCCCCCC1` returned a composite z-score of 0.825.
Compound `O=[N+]([O-])c1ccc(C[n+]2ccc(CCCO)cc2)o1` had a composite z-score of 1.15.
As for `COCCn1c(C(=O)N2CCCC2)cc2c1C[C@H]1CN(C(=O)c3ccccc3)[C@@](Cc3ccc(OC)cc3)(C(=O)OC)[C@@H]21`, the composite z-score worked out at 2.01.
For the compound `O=C1c2ccccc2[C@](Cc2ccccc2I)(C(=O)O)[C@H](c2ccc(CO)cc2)N1Cc1ccccc1C(F)(F)F`, the composite z-score was 0.477.

Values taken from PubChem BioAssay.
